# “And” between values parts separate entries of the source, which are not always exact repeats. Equal entries are not always repeated. Where two headings read alike, the source gives them in different places.
# Tests used:
# DAPK2 = conditions: n = 1
# DAPK3 = conditions: n = 1
# DCAMKL1 = test system: T1, DCAMKL1; conditions: n = 1
# T1 construct: gene DCLK1
# DCAMKL2 = test system: T2, DCAMKL2; conditions: concentration: 1 μM, replicates: in singlicate; n = 1
# T2 construct: gene DCLK2
# DCAMKL3 = test system: T3, DCAMKL3; conditions: n = 1
# T3 construct: gene DCLK3
# DDR1 = conditions: n = 1
# DDR2 = conditions: concentration: 1 μM, replicates: in singlicate; n = 1
# DLK = test system: T4, DLK; conditions: n = 1
# T4 construct: gene MAP3K12
# DMPK2 = test system: T5, DMPK2; conditions: n = 1
# T5 construct: gene CDC42BPG
# DMPK = conditions: concentration: 1 μM, replicates: in singlicate; n = 1
# DRAK1 = test system: T6, DRAK1; conditions: n = 1
# T6 construct: gene STK17A
# DRAK2 = test system: T7, DRAK2; conditions: n = 1
# T7 construct: gene STK17B
# DYRK1A = conditions: n = 1
# DYRK1B = conditions: n = 1
# DYRK2 = conditions: n = 1
# EGFR = conditions: n = 1
# EIF2AK1 = conditions: concentration: 1 μM, replicates: in singlicate; n = 1
# EPHA1 = conditions: n = 1
# EPHA2 = conditions: n = 1
# EPHA3 = conditions: concentration: 1 μM, replicates: in singlicate; n = 1
# [1] = concentration: 1 μM, replicates: in singlicate
# [2] = concentration: 1 μM,replicates: in singlicate, 1 µM
# 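Further: KINOMEscan kinase panel screen.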
smiles,measurement,setting,value
COc1ccc2nc(-c3cccc(C)n3)nc(Nc3ccncc3)c2c1 [GSK204919],%Inh,DAPK2; [1],0%
same,%Inh,DAPK3; [1],22%
same,%Inh,DCAMKL1; [1],5%
same,%Inh,DCAMKL2,26%
same,%Inh,DCAMKL3; [1],0%
same,%Inh,DDR1; [1],58%
same,%Inh,DDR2,5%
same,%Inh,DLK; [1],8%
same,%Inh,DMPK2; [1],91.1%
same,%Inh,DMPK,0%
same,%Inh,DRAK1; [1],0%
same,%Inh,DRAK2; [1],0%
same,%Inh,DYRK1A; [1],24%
same,%Inh,DYRK1B; [1],0%
same,%Inh,DYRK2; [1],0%
same,%Inh,EGFR; [1],20%
same,%Inh,EIF2AK1,0%
same,%Inh,EPHA1; [1],0%
same,%Inh,EPHA2; [1],20%
same,%Inh,EPHA3,0%
CSc1nn2c(=O)cc(N3CCOCC3)nc2n1Cc1cccc(C(F)(F)F)c1C [GSK2363608],%Inh,DAPK2; [2],9% and 0%
same,%Inh,DAPK3; [2],27% and 0%
same,%Inh,DCAMKL1; [2],10% and 0%
same,%Inh,DCAMKL2,0%
same,%Inh,DCAMKL3; [2],34% and 0%
same,%Inh,DDR1; [2],7% and 4%
same,%Inh,DDR2,0%
same,%Inh,DLK; [2],34% and 0%
same,%Inh,DMPK2; [2],24% and 2%
same,%Inh,DMPK,0%
same,%Inh,DRAK1; [2],0% and 17%
same,%Inh,DRAK2; [2],0% and 8%
same,%Inh,DYRK1A; [2],23% and 21%
same,%Inh,DYRK1B; [2],8% and 13%
same,%Inh,DYRK2; [2],16% and 14%
same,%Inh,EGFR; [2],36% and 20%
same,%Inh,EIF2AK1,0%
same,%Inh,EPHA1; [2],28% and 9%
same,%Inh,EPHA2; [2],5% and 0%
same,%Inh,EPHA3,0%
COC(=O)c1c(-c2ccccc2)c2cc(OC)ccc2c(=O)n1Cc1ccccc1,%Inh,DAPK2; [1],2%
same,%Inh,DAPK3; [1],6%
same,%Inh,DCAMKL1; [1],12%
same,%Inh,DCAMKL2,7%
same,%Inh,DCAMKL3; [1],0%
same,%Inh,DDR1; [1],81%
same,%Inh,DDR2,50%
same,%Inh,DLK; [1],9%
same,%Inh,DMPK2; [1],0%
same,%Inh,DMPK,0%
same,%Inh,DRAK1; [1],0%
same,%Inh,DRAK2; [1],22%
same,%Inh,DYRK1A; [1],0%
same,%Inh,DYRK1B; [1],12%
same,%Inh,DYRK2; [1],0%
same,%Inh,EGFR; [1],0%
same,%Inh,EIF2AK1,5%
same,%Inh,EPHA1; [1],0%
same,%Inh,EPHA2; [1],3%
same,%Inh,EPHA3,9%
Cn1ccc2ncnc(Oc3cccc(C(=O)Nc4ccccc4)c3)c21,%Inh,DAPK2; [1],24%
same,%Inh,DAPK3; [1],0%
same,%Inh,DCAMKL1; [1],28%
same,%Inh,DCAMKL2,0%
same,%Inh,DCAMKL3; [1],0%
same,%Inh,DDR1; [1],0%
same,%Inh,DDR2,9%
same,%Inh,DLK; [1],0%
same,%Inh,DMPK2; [1],0%
same,%Inh,DMPK,11%
same,%Inh,DRAK1; [1],0%
same,%Inh,DRAK2; [1],12%
same,%Inh,DYRK1A; [1],2%
same,%Inh,DYRK1B; [1],24%
same,%Inh,DYRK2; [1],0%
same,%Inh,EGFR; [1],0%
same,%Inh,EIF2AK1,18%
same,%Inh,EPHA1; [1],0%
same,%Inh,EPHA2; [1],0%
same,%Inh,EPHA3,0%
CS(=O)(=O)c1ccc(-c2nc3n(c2-c2ccncc2)CCC3)cc1 [SKF-105942],%Inh,DAPK2; [1],0%
same,%Inh,DAPK3; [1],22%
same,%Inh,DCAMKL1; [1],21%
same,%Inh,DCAMKL2,13%
same,%Inh,DCAMKL3; [1],20%
same,%Inh,DDR1; [1],0%
same,%Inh,DDR2,7%
same,%Inh,DLK; [1],0%
same,%Inh,DMPK2; [1],0%
same,%Inh,DMPK,0%
same,%Inh,DRAK1; [1],0%
same,%Inh,DRAK2; [1],0%
same,%Inh,DYRK1A; [1],20%
same,%Inh,DYRK1B; [1],0%
same,%Inh,DYRK2; [1],5%
same,%Inh,EGFR; [1],5%
same,%Inh,EIF2AK1,13%
same,%Inh,EPHA1; [1],1%
same,%Inh,EPHA2; [1],6%
same,%Inh,EPHA3,0%
Cc1c(Cn2ccn3c(=O)cc(N4CCOCC4)nc23)cccc1C(F)(F)F [GSK2289044],%Inh,DAPK2; [1],12%
same,%Inh,DAPK3; [1],12%
same,%Inh,DCAMKL1; [1],3%
same,%Inh,DCAMKL2,0%
same,%Inh,DCAMKL3; [1],13%
same,%Inh,DDR1; [1],0%
same,%Inh,DDR2,8%
same,%Inh,DLK; [1],0%
same,%Inh,DMPK2; [1],0%
same,%Inh,DMPK,64%
same,%Inh,DRAK1; [1],0%
same,%Inh,DRAK2; [1],0%
same,%Inh,DYRK1A; [1],10%
same,%Inh,DYRK1B; [1],21%
same,%Inh,DYRK2; [1],14%
same,%Inh,EGFR; [1],40%
same,%Inh,EIF2AK1,2%
same,%Inh,EPHA1; [1],9%
same,%Inh,EPHA2; [1],13%
same,%Inh,EPHA3,27%
Cl.c1ccc(-c2n[nH]cc2-c2ccnc(-c3ccc(CN4CCOCC4)cc3)c2)nc1 [GW776245],%Inh,DAPK2; [1],12%
same,%Inh,DAPK3; [1],4%
same,%Inh,DCAMKL1; [1],38%
same,%Inh,DCAMKL2,16%
same,%Inh,DCAMKL3; [1],12%
same,%Inh,DDR1; [1],0%
same,%Inh,DDR2,34%
same,%Inh,DLK; [1],0%
same,%Inh,DMPK2; [1],9%
same,%Inh,DMPK,0%
same,%Inh,DRAK1; [1],0%
same,%Inh,DRAK2; [1],20%
same,%Inh,DYRK1A; [1],0%
same,%Inh,DYRK1B; [1],0%
same,%Inh,DYRK2; [1],0%
same,%Inh,EGFR; [1],34%
same,%Inh,EIF2AK1,0%
same,%Inh,EPHA1; [1],7%
same,%Inh,EPHA2; [1],6%
same,%Inh,EPHA3,1%
